Reference: PubChem BioAssay AID763 (NMMLSC, 2007)

target: fMet-Leu-Phe receptor (Homo sapiens) (UniProt P21462); assay: human FPR1 ligand displacement single-point test – cell-based, single concentration, selectivity assay for FPRL1 ligand SAR project, SAR follow-up (AID 763); conditions: FPR1-expressing cells, fluorescent ligand binding inhibition, hits give high values; at 5.4 µM unless noted
Sequence (P21462 whole entry, looked up): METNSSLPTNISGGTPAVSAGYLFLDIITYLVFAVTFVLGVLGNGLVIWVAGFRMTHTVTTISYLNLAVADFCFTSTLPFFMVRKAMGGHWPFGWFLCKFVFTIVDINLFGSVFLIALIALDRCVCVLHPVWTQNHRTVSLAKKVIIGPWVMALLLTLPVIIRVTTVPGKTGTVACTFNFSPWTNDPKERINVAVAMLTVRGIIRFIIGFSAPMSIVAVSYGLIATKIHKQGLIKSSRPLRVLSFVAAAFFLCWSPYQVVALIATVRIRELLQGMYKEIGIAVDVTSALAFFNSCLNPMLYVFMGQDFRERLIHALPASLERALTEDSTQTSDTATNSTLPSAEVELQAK

inhibition, inactive:
COc1cccc(-c2cc(C(F)(F)F)nc(N3CCN(c4ccccc4)CC3)n2)c1 -7.4%
Cc1ccc(C(=O)N2CCN(c3nc(-c4ccccc4)c4cc(Br)ccc4n3)CC2)cc1 -4.3% [at 4.6 µM]
COc1ccc(-c2cc(C(F)(F)F)nc(N3CCN(c4ccc(F)cc4)CC3)n2)cc1OC -1.4% [at 4.8 µM]
COc1ccc(C2CC(=O)c3cnc(N4CCN(Cc5ccc6c(c5)OCO6)CC4)nc3C2)cc1OC (stereo not drawn) -0.9% [at 4.4 µM]
CC(=O)N1CCN(c2nc(-c3ccccc3)c3cc(C)ccc3n2)CC1 -0.1% [at 6.4 µM]
CCOC(=O)N1CCN(c2nc(-c3ccccc3)cc(C(F)(F)F)n2)CC1 1.5% [at 5.8 µM]
N#Cc1cc(-c2ccccc2)nc(N2CCN(c3ccccc3)CC2)n1 -6% [at 6.5 µM]
CN1CCN(c2nc(-c3ccccc3)cc(C(F)(F)F)n2)CC1 -5.9% [at 6.9 µM]
O=C(N1CCN(c2nc(-c3ccccc3)c3cc([N+](=O)[O-])ccc3n2)CC1)C(F)(F)F -1.2% [at 5.2 µM]
Clc1ccccc1-c1nc(N2CCN(c3ccccc3)CC2)nc2ccc(Br)cc12 1.5% [at 4.6 µM]
COc1ccc(-c2cn3cccnc3n2)cc1NC(=O)c1cccc(F)c1 -0.9% [at 6.1 µM]
COc1ccc(C(=O)Nc2cc(-c3cn4cccnc4n3)ccc2OC)cc1 3.4% [at 5.9 µM]
O=C(c1ccccc1)N1CCN(c2nc(-c3ccccc3)c3ccccc3n2)CC1 1.8% [at 5.6 µM]
CCCCN1CCN(c2nc(-c3ccccc3)c3cc(C)ccc3n2)CC1 -1.5% [at 5.6 µM]
FC(F)(F)c1cc(-c2cccs2)nc(N2CCN(Cc3ccccc3)CC2)n1 0.4% [at 5.5 µM]
CCCC(=O)Nc1cc(-c2cn3cccnc3n2)ccc1OC 0.5% [at 7.2 µM]
CCN1CCN(c2nc(-c3ccc(Cl)cc3)cc(C(F)(F)F)n2)CC1 -3.5% [at 6 µM]
COc1ccc(-c2nc(N3CCN(C)CC3)[nH]c(=O)c2C#N)cc1 -1.7% [at 6.8 µM]
O=C(O)CCCC(=O)N1CCN(c2nc(-c3ccccc3Cl)c3cc(Br)ccc3n2)CC1 1.9% [at 4.3 µM]
COc1ccc(-c2cn3cccnc3n2)cc1NC(=O)CCC1CCCCC1 -4.2% [at 5.9 µM]
Clc1cccc(-c2nc(N3CCN(c4ccccn4)CC3)nc3c2COc2ccccc2-3)c1 1.7% [at 4.9 µM]
O=C(O)/C=C\C(=O)N1CCN(c2nc(-c3ccccc3)c3cc(Br)ccc3n2)CC1 -5.7% [at 4.8 µM]
Cc1ccc2nc(N3CCN(C(=O)CCC(=O)O)CC3)nc(-c3ccccc3)c2c1 5.7% [at 5.5 µM]
COc1ccc(-c2cn3cccnc3n2)cc1NC(=O)C1CCCC1 6.6% [at 6.6 µM]
CC(=O)N1CCN(c2nc(-c3ccccc3)c3cc(Cl)ccc3n2)CC1 2.2% [at 6.1 µM]
CC(C)(C)OC(=O)N1CCN(c2nc(-c3ccccc3Cl)c3cc(Br)ccc3n2)CC1 8.5% [at 4.4 µM]
CCC(=O)Nc1cc(-c2cn3cccnc3n2)ccc1OC 5% [at 7.5 µM]
COc1ccc(-c2cn3cccnc3n2)cc1NC(=O)CCCc1ccccc1 -0.5% [at 5.8 µM]
COc1ccc(-c2cn3cccnc3n2)cc1NC(=O)c1cc(C)cc(C)c1 -0.5% [at 6 µM]
Clc1ccccc1N1CCN(c2nc(-c3ccccc3)c3cc(Br)ccc3n2)CC1 2.1% [at 4.6 µM]
O=C(c1ccc(Cl)cc1)N1CCN(c2nc(-c3ccccc3)c3ccccc3n2)CC1 -1.9% [at 5.2 µM]
CCOc1ccc(C(=O)Nc2cc(-c3cn4cccnc4n3)ccc2OC)cc1 -6.6% [at 5.7 µM]
CCN1CCN(c2nc(-c3cccc(Cl)c3)c3c(n2)-c2ccccc2OC3)CC1 -9.4% [at 5.5 µM]
